# ± gives the standard deviation of the averaged measurements. The full ranking holds about 1,900 compounds; the median of “CD40L-induced NF-kB luciferase activity, plate-corrected, relative to DMSO (0) and IKK inhibitor VII (-100) controls” is about 0.032, and the lowest 2% start at about -26. The full list was thinned out, with the lowest values kept by preference.
# Tested on: BL2-NFkB-Luc
# Experiment: CD40L-induced NF-kB luciferase activity, plate-corrected, relative to DMSO (0) and IKK inhibitor VII (-100) controls (% normalized activity); higher = more NF-kB reporter activity (less inhibition)
# Details: 9.4 µM; stimulus: tCD40L 64 ng/ml; 4.5 h
# Procedure: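 BL2 B cells with a stable NF-kB response-element luciferase reporter (BL2-NFkB-Luc), 384-well. Cells were pre-incubated with compound at 9.4 uM for 1 h at 37 C, then stimulated with 64 ng/ml trimerized CD40L for 4.5 h; luciferase was read with Steady-Glo. Signal was normalised per plate in Genedata (median DMSO neutral control = 0, median IKK inhibitor VII at 50 uM = -100) with Assay Median plate-pattern correction; duplicate plates.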
row,Structure (SMILES),CD40L-induced NF-kB luciferase activity
1,CCn1c(=N)c(C(=O)NC)cc2c(=O)n3cccc(C)c3nc21,0.825 ± 8.5
2,CC(=O)[C@@]1(O)CC[C@H]2[C@@H]3C[C@H](C)C4=CC(=O)C=C[C@]4(C)[C@@]3(F)[C@@H](O)C[C@@]21C,-27 ± 2.1
3,CC(=O)O[C@H]1CC[C@H]2[C@@H]3CCc4cc(O)ccc4[C@H]3CC[C@]12C,-3.39 ± 3.8
4,C=C1C2(C(=O)Nc3ccc(SC(F)F)cc3)CCC(C2)C1(C)C (stereo not given),1.47 ± 2.7
5,COc1cc2cc(C(=O)O)[nH]c2c(OC)c1OC,1.43 ± 0.11
6,COCCn1c(/C=C/c2ccccc2)nc2ccccc21,38.4 ± 2.4
7,CCCCCCCC(=O)OCC(=O)[C@@]1(O)CC[C@H]2[C@@H]3CCC4=CC(=O)CC[C@]4(C)[C@H]3[C@@H](O)C[C@@]21C,-24.2 ± 1.8
8,CCCCC[C@H](O)/C=C/[C@@H]1[C@@H](CCCCCCC(=O)O)[C@@H](O)C[C@H]1O,-29.5 ± 5.2
9,Cc1cc(O)c(C(=O)Cc2csc(C)n2)c(O)c1,45.9 ± 3.3
10,Nc1nnc(CSCc2ccc(Cl)cc2Cl)s1,11.4 ± 2.5
11,O=C(Nc1c(C(=O)O)[nH]c2ccccc12)NC1CCCCC1,-0.728 ± 0.3
12,O=C(/C=C/c1ccco1)Nc1ccccc1C(=O)O,1.64 ± 1.8
13,Nc1ccn([C@@H]2O[C@H](CO)[C@@H](O)[C@@H]2O)c(=O)n1,-30.5 ± 2.4
14,COc1ccc(S(N)(=O)=O)cc1C(N)=O,-2.45 ± 4.3
15,CC1(C)O[C@@H]2C[C@H]3[C@@H]4CCC5=CC(=O)C=C[C@]5(C)[C@@]4(F)[C@@H](O)C[C@]3(C)[C@]2(C(=O)CO)O1,-31.3 ± 5.1
16,COc1ccc(C2=CC(=O)C=CC2=O)cc1,-5.93 ± 5.3
17,O=C(OCCN1CCOCC1)c1cccs1,-4.77 ± 5.6
18,O=C(NC(=S)N1CCCCC1)c1cccnc1,-3.04 ± 2.8
19,COc1cc(C2CC(=O)NC3=C2C(=O)CC(C)(C)C3)ccc1O (stereo not given),7.59 ± 2.5
20,CCC(C)NCCOCCOc1ccc(Cl)c2ccccc12 (stereo not given),-3.83 ± 0.8
21,Cc1ccc2c(c1)C(CCN)C(=O)N2Cc1ccccc1 (stereo not given),1.33 ± 2
22,C[C@]12CCC(=O)C=C1[C@H](O)C[C@@H]1[C@@H]2[C@@H](O)C[C@@]2(C)[C@H]1CC[C@]2(O)C(=O)CO,-8.7 ± 4.6
23,CN(CCc1cnn(C)c1)Cc1nc(CC2CC2)no1,-0.906 ± 0.31
24,COc1ccc(C2N3CC4(C)CN2CC(C)(C3)C4)cc1OC (stereo not given),-1.8 ± 1.9
25,CCCCC[C@H](O)/C=C/[C@@H]1[C@@H](C/C=C\CCCC(=O)O)[C@@H](O)C[C@H]1O,-2.36 ± 2.1
26,COc1ccc(O)c(C(=O)/C=C/c2cc3ccccc3o2)c1,83.3 ± 3.2
27,CC12CCC(C(=O)N3CCc4ccccc43)(CC1=O)C2(C)C (stereo not given),-7.25 ± 2.2
28,CC(C)C1CC(CCNCc2ccc(N(C)C)cc2)(c2ccccc2)CCO1 (stereo not given),-4.73 ± 11

row,Structure (SMILES),CD40L-induced NF-kB luciferase activity
1,CC(=O)OCC(=O)[C@@]1(O)[C@H](C)C[C@H]2[C@@H]3CCC4=CC(=O)C=C[C@]4(C)[C@@]3(F)[C@@H](O)C[C@@]21C,-27.6 ± 1
2,CC1(C)O[C@@H]2C[C@H]3[C@@H]4C[C@H](F)C5=CC(=O)C=C[C@]5(C)[C@@]4(F)[C@@H](O)C[C@]3(C)[C@]2(C(=O)CO)O1,-23.7 ± 1.8
3,O=C(NCCC(c1ccccc1)c1ccco1)c1cccs1 (stereo not given),24.9 ± 2.2
4,Cc1ccc2c(c1)c(=O)c1c3n2CCN(C(=O)CCl)C3CC1 (stereo not given),-2.91 ± 2.5
5,C/C=C/c1ccc(OCCCCN2CC(C)CC(C)C2)c(OC)c1 (stereo not given),1.73 ± 0.88
6,O=C(c1cccc2ccccc12)C1CCCN(C(=O)CCN2CCCO2)C1 (stereo not given),2.54 ± 2
7,Cc1cc(O)c(C(C)C)cc1C1(c2cc(C(C)C)c(O)cc2C)OC(=O)c2ccccc21,-36.1 ± 2.9
8,O=C(NCCc1c[nH]c2ccccc12)OCCSS(=O)(=O)O,0.55 ± 1.4
9,C=CCOC(=O)C1=C(C)NC(=O)NC1/C=C/c1ccccc1OC (stereo not given),-0.888 ± 0.046
10,O=C1c2ccccc2C2(c3ccccc3)NCCN12 (stereo not given),1.37 ± 7
11,Cc1ccccc1C(=O)Oc1ccc(Sc2ccc(O)cc2)cc1,2.2 ± 3.6
12,c1ccc(Cn2nnc3cnccc32)cc1,3.11 ± 1.1
13,CC(C)OC(=O)c1ccc(NC(=O)c2cncc(Br)c2)cc1,4.22 ± 5
14,C[C@@H]1C[C@H]2[C@@H]3CCC4=CC(=O)C=C[C@]4(C)[C@@]3(F)[C@@H](O)C[C@]2(C)[C@H]1C(=O)CO,-31.39 ± 0.23
15,O=C(NCc1ccc(N2CCCC2=O)cc1)c1cccc(Cl)c1,0.303 ± 1.9
16,O=C(CCCN1C(=O)/C(=C\c2cccc(Br)c2)SC1=S)Nc1cccnc1,-2.47 ± 4.1
17,CC(C)CC(=O)OC1C(N2CCOCC2)c2c(ccc(/C=C/C(=O)N3CCOCC3)c2O)OC1(C)C (stereo not given),-1.24 ± 1.2
18,C(=C\c1ccc2ccccc2n1)/c1ccccc1,-56 ± 3.4
19,O=C1OC(c2ccc(O)cc2)(c2ccc(O)cc2)c2ccccc21,0.943 ± 1.8
20,CC(=O)Oc1ccc(C2OC(=O)c3ccccc3N2C(C)=O)cc1 (stereo not given),-32.9 ± 1
21,CC(=O)[C@@]1(O)CC[C@H]2[C@@H]3CCC4=CC(=O)CC[C@]4(C)[C@H]3[C@@H](O)C[C@@]21C,-12.9 ± 3.2
22,O=C(/C=C/c1ccc(F)cc1)N1CC[C@@]2(O)CCCC[C@H]2C1,-1.13 ± 0.88
23,CCOc1ccc(C(=O)N2CCCC2C(=O)O)cc1 (stereo not given),2.22 ± 8
24,CC1CNCCN1S(=O)(=O)c1cccc2cnccc12 (stereo not given),-26.1 ± 6.3
25,O=C(/C=C/c1ccco1)N1CCN(c2ccccc2)CC1,6.71 ± 0.18
26,C[C@]12C=CC(=O)C=C1CCC1C3CC[C@](O)(C(=O)CO)[C@@]3(C)CC3OC312 (stereo not given in full),-7.42 ± 5.5
27,CC1(C)O[C@@H]2C[C@H]3[C@@H]4C[C@H](F)C5=CC(=O)CC[C@]5(C)[C@H]4[C@@H](O)C[C@]3(C)[C@]2(C(=O)CO)O1,-21.3 ± 0.59
